# Screening results deposited in PubChem by several laboratories.
# In the library only some 1.4% were active in any assay of this set; here they are far more common.
# Yeast superoxide – lowers age-related superoxide in aged yeast cells. S. cerevisiae aged cells, superoxide DHE fluorescence; active compounds read low. superoxide response (% of plate mean), % at 10 µM. actives 0.18% (n = 330,000);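 active means superoxide response under a set limit, about three screen SD below normal, cut at about 65% in these data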;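 further: yeast aged for seven days with compound at 30 °C before DHE staining; 100% = average MFI of all compound-treated wells on the plate with controls excluded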
# HSV replic up – increases HSV replication in cells | HSV replication augmentation in cells, fold increase | maximum fold increase | actives 0.005% (n = 220,000) | AID 1956; in the data active means maximum fold increase above about 1.5; inconclusive means no clear call, values can overlap the other calls; tested in PC3 cells
# Cardio protect – modulators protecting cardiomyocytes from myocardial damage. AID 588492. protection from H2O2 cell death, % at 20 µM. actives 0.63% (n = 360,000). H9c2 cardiomyocytes, H2O2 injury protection, ATPLite, 2 h;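 active means compounds giving at least 50% protection of heart cells from peroxide-induced death in the single-dose screen, raw or plate-pattern-corrected value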;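 further: 0% = DMSO wells with peroxide and 100% = DMSO wells without peroxide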
# p-CIP stab down – p/CIP protein destabilization | Q05BA5 | AID 1984 | F442A p/CIP-EGFP cells, EGFP fluorescence, 16 h | actives 0.01% (n = 290,000) | decrease of EGFP signal, % at 10 µM;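 active means EGFP signal decrease of at least 30% at 10 µM or well 3 SD below plate mean, unless failing retest; inactive means the rest, including hits failing retest or dose response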
# Target sequence (Q05BA5 1-1403): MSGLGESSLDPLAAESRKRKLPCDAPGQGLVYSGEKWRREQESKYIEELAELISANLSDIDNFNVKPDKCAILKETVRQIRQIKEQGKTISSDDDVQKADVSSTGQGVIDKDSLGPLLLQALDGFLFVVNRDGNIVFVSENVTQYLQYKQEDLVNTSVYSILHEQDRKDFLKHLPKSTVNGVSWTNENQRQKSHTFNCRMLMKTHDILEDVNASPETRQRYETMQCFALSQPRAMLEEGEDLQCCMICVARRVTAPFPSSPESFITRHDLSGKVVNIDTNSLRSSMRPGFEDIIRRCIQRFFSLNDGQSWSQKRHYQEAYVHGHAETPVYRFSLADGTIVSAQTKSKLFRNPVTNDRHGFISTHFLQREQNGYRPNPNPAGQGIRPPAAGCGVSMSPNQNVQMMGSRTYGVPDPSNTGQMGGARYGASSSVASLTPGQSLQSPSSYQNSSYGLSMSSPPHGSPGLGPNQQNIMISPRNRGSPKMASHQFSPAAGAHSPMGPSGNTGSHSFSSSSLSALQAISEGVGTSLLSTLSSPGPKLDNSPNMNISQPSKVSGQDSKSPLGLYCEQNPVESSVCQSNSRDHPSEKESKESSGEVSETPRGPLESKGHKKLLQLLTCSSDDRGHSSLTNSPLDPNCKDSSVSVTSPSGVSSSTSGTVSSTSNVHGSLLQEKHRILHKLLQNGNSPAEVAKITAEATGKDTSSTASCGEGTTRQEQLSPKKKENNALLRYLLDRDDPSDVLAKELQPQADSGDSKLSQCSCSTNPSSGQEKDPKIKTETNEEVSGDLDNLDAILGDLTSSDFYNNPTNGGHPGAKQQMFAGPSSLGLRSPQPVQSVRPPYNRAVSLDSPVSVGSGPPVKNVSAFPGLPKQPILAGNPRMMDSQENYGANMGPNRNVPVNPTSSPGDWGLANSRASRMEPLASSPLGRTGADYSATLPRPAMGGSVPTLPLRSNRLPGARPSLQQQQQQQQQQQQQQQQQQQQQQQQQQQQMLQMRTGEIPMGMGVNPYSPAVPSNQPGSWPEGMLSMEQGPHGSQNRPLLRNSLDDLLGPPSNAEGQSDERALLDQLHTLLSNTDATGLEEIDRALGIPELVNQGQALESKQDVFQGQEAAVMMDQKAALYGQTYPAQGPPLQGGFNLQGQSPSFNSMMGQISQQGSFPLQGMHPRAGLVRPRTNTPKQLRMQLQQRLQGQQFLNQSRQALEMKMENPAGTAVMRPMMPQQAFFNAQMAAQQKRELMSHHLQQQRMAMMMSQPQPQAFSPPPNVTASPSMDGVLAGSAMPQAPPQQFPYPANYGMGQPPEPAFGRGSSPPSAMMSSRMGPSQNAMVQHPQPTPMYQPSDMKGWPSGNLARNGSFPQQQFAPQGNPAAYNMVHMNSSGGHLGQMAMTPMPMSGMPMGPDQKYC
# beta cell repl – inducers of beta-cell replication in MIN6 cells; actives 0.29% (n = 330,000); proliferation, % at 10 µM; AID 2380; MIN6 cells proliferation, ATPlite luminescence, 48 h; cells starved in 0.2% serum; 100% = growth in 10% serum;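 active means compounds whose signal lies at least 3.5 SD above the mean of all wells on their plate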;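 further: 0% = DMSO-treated cells in low-serum medium and 100% = 10% serum control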
# V-ATPase pHluor – yeast V-ATPase proton transport regulation by pHLuorin; response, % at 10 µM; actives 0.37% (n = 350,000); S. cerevisiae, pHLuorin cytosolic pH fluorescence; in the data active means response mostly above about 7.3%, no sharp cut-off; inactive means mostly below about 5.4%; further: actives read high
# * marks the source's active call; other numbers are inactive results; i = inactive; ? = inconclusive; . = no result given.
SMILES,Yeast superoxide,HSV replic up,Cardio protect,p-CIP stab down,beta cell repl,V-ATPase pHluor
CC(=O)CCc1ccc(Oc2nc(-c3cccnc3)nc3ccccc23)cc1,92,.,55*,-3,1,-1
CCc1ccc(-c2n[nH]c(=O)c3ccccc23)cc1,86,.,24,-1,0,-4
C=CCN(CC=C)C(=O)Nc1cc(OC)ccc1OC,100,i,-4,-2,.,2
CC(C)COc1cccc(C(=O)N(C)CC(=O)Nc2cccc3ccccc23)c1,93,.,-6,.,-5,2
Nc1c(C(=O)NC2CC2)c2nc3ccccc3nc2n1-c1ccc2c(c1)OCO2,89,i,77*,-20,-3,-1
COc1ccc(CCNc2oc(COc3ccc(Br)cc3)nc2C#N)cc1OC,103,i,38,0,-6,10.0*
COc1ccc(-c2cc(-c3nnc(COC(=O)C4CC4C)o3)c3ccccc3n2)cc1OC (configuration not stated),97,i,85*,-8,-3,-3
CC(C)CCNC(=O)C1CCN(Cc2cccc(OCc3ccccc3)c2)CC1,99,.,0,7,-3,-6
O=C(CCN1CCN(c2ccccc2)CC1)N/N=C/c1ccccc1O,98,i,55*,-28,-6,1
COc1ccc(-c2cc(-c3nnc(COC(=O)C4CC4)o3)c3ccccc3n2)cc1OC,108,i,80*,-7,-1,-5
CCC(Oc1ccccc1)C(=O)Nc1ccccc1C(=O)N1CCCCC1 (configuration not stated),93,.,50*,0,7,-1
COc1cc(/C=N/NC(=O)c2sc3nc(C)cc(C)c3c2N)ccc1O,113,i,53*,0,-2,0
Cc1cc(C(=O)NCc2ccccc2Cl)n(-c2ccccc2)n1,103,i,2,4,3,-5
CC(=O)Nc1ccc(S(=O)(=O)N2CCN(S(=O)(=O)c3ccc(NC(C)=O)cc3)CC2)cc1,97,.,-6,9,-2,3
CCOC(=O)CSC1=C(C#N)C(c2ccccc2OCC)C(C(=O)OCC)C(=O)N1 (configuration not stated),125,i,8,-7,0,2
CCCNC(=O)c1c(N)n(-c2ccc3c(c2)OCO3)c2nc3ccccc3nc12,88,i,-7,-16,-1,2
COc1ccc(C(=O)c2c(NC(C)=O)sc3c2CCN(C(=O)OC(C)(C)C)C3)cc1,104,i,1,-5,1,3
CN1CCN(CCC(=O)N/N=C/c2ccccc2F)CC1,95,i,7,0,-2,3
CCOC(=O)c1[nH]c2ccc(OC)cc2c1NC(=O)CN1CCSCC1,87,i,-1,-12,0,25*
Nc1ccc(-c2n[nH]c(=O)c3ccccc23)cc1N,85,i,80*,-4,1,6
COc1ccc(CN(C)C(=O)C(Cc2ccccc2)NC(=O)c2ccccc2)cc1F (configuration not stated),.,.,50*,.,0,6
CC(=O)c1c(C)[nH]c(C(=O)OCC(=O)Nc2sc3c(c2C#N)CCC(C)C3)c1C (configuration not stated),99,i,-17,-8,-6,-1
CN(Cc1ccc(F)cc1)C(=O)C(Cc1ccccc1)NC(=O)c1ccccc1 (configuration not stated),92,.,46,.,-1,3
COc1ccccc1CNC(=O)c1cc(C)nn1-c1ccccc1,44*,i,-3,2,0,1
Cc1cc(NC(=O)c2ccccc2)nc2c1c(=O)oc1ccccc12,100,i,41,-2,-2,-1
SMILES,Yeast superoxide,HSV replic up,Cardio protect,p-CIP stab down,beta cell repl,V-ATPase pHluor
CCC(CC)C(=O)Nc1cc(C)c2c(=O)oc3ccccc3c2n1,106,i,71*,-13,-2,0
CC(C)(C=O)C1=CC(=O)c2ccccc2C1=O,114,i,-32,2,.,16*
CCCCOC(=O)c1cc(-c2ccc(/C=N/n3cnnc3)o2)ccc1Cl,129,i,21,.,0,-3
COc1ccc(C(=O)c2c(N)sc3c2CCN(C)C3)cc1,107,.,0,3,8.0*,-1
CCn1c(C)c(C2=CCN(S(=O)(=O)c3ccccc3)CC2)c2ccccc21,96,?,-7,-4,0,-3
Cc1nc(NC(=O)CN2CCN(c3cccc(Cl)c3)CC2)sc1C(=O)N(C)C,99,.,-5,3,-4,2
CC(=O)c1sc(NC(=O)CS(=O)(=O)c2ccccc2)nc1C,101,.,6,.,8,0
O=C(Cn1cnc2ccccc2c1=O)N1CCN(S(=O)(=O)c2ccc(F)cc2)CC1,101,.,-6,.,4,1
O=C(NCC12CC3CC(CC(C3)C1)C2)c1nn2cccnc2c1Cl,117,i,11,-26,-3,29*
CCNC(=O)/C(C#N)=C/c1c(N(Cc2ccccc2)Cc2ccccc2)nc2ccccn2c1=O,118,i,73*,-9,-5,-8
OC(c1ccccc1)C(NCCNCc1ccccc1)c1ccccc1 (configuration not stated),.,.,4,.,.,1
CC(Oc1ccc(-n2cnnn2)cc1)C(=O)O (configuration not stated),105,i,2,18,-1,2
O=c1cc(CSc2ccc([N+](=O)[O-])cc2)nc2sccn12,111,i,72*,6,3,0
Cc1ccc(SCc2cc(=O)n3ccsc3n2)c(C)c1,103,i,.,4,-2,.
COCCNC(=O)C1CCN(Cc2cccc(OCc3ccccc3)c2)CC1,107,.,5,-1,-2,13*
COc1ccc(Oc2nc(-c3cccnc3)nc3ccccc23)cc1,86,i,3,-3,-2,7
CCOC(=O)c1c(C)oc2ccc(O)c(CN(C)C)c12,99,i,4,-5,0,0
CCOC(=O)c1cc(-c2ccc(/C=N\n3cnnc3)o2)ccc1Cl,103,i,67*,3,2,2
CC(=O)c1sc(NC(=O)CS(=O)(=O)c2ccccc2)nc1-c1ccccc1,109,.,4,.,-1,18*
COCCNC(=O)c1nn2cccnc2c1Cl,101,i,3,-7,-1,1
CC(=O)Nc1ccc(S(=O)(=O)N2CCN(c3ccc(C)c(Cl)c3)CC2)cc1,78,i,-21,-8,2,17*
CCC(Oc1ccccc1)C(=O)Nc1ccccc1C(=O)N1CCN(C)CC1 (configuration not stated),113,.,7,8,0,-1
C=CCNc1nc(Cl)nc(Nc2ccc(OCC)cc2)n1,117,i,2,7,-1,-3
CCOC(=O)c1c(CSc2ccc(CC)cc2)oc2ccc(O)c(CN(C)C)c12,104,.,-23,-13,-7,7.6*
Cc1ccc(-c2n[nH]c(=O)c3ccccc23)cc1N,70,i,68*,0,1,-1
